TRb-SRC2 inh – disrupts binding of human TR beta to SRC2; P10828; TRbeta-SRC2 peptide binding, fluorescence polarization; receptor liganded with 1 µM T3; Potency, µM (doses to about 106 µM), for inactives: at the top dose activity change, negative = inhibition, actives largely listed as inhibitors; 280,000 tested, 0.065% active;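 further: plate controls were bound peptide for no effect and peptide without receptor for full effect; nearly all actives have a fitted effect of over 50% in size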
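Quantitative HTS by FP: 0.6 uM TRb LBD, 20 nM labeled SRC2 20-mer, 1 uM T3, 5% DMSO; 5 hr ambient incubation; % activity per concentration and potencies from concentration series.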
GoLoco inh red – blocks human Gai1 binding to RGS12 GoLoco peptide, red readout | Gai1:RGS12 GoLoco peptide FP, rhodamine, 10 min | Potency, µM (highest dose often 61.6 µM), inactives show at the top dose activity, negative = inhibition, most hits filed as inhibitors | P63096 | 230,000 tested, 0.44% active; active means well fitted inhibition curve with a large enough effect, not every such curve was filed as active; inactive means no such curve, though single readings can be large or run the other way; further: nearly all actives have a fitted effect of over 30% in size
Target sequence (P63096 whole entry, looked up): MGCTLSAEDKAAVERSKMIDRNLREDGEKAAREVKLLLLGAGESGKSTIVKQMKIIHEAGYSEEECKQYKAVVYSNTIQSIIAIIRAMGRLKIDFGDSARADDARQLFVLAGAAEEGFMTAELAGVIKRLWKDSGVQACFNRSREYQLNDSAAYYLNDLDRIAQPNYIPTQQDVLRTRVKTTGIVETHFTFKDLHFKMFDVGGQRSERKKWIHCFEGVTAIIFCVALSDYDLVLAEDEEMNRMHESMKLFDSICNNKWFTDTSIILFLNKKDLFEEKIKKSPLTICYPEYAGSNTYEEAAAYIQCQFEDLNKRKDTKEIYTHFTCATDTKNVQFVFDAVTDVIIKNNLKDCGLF
TexasRed fluor – alters Texas Red total fluorescence, flagging assay interference. 280,000 tested, 0.29% active. Potency, µM (doses to about 106 µM), without a hit: at the highest dose fluorescence change, negative = quenching. TRb/SRC2 Texas Red total fluorescence interference; active means well fitted curve in either direction with a large enough effect; inconclusive means small, poorly fitted or top-dose-only effect
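Human TRb ligand-binding domain at 0.6 uM with 20 nM Texas Red SRC2 peptide in Tris buffer containing 1 uM T3 and 5% DMSO, incubated with compound 5 h at ambient temperature. Total fluorescence (555/632 nm) calculated as parallel + 2 × perpendicular.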
Tau fluor cs – counter-screen for tau fibril formation inhibitors | 280,000 tested, 0.93% active | Potency, µM (top dose mostly 57.7 µM), for inactives: top-dose activity change, negative = decrease | tau K18 P301L Alexa594 fluorescence, heparin fibrillization; further: nearly all actives have a fitted effect of over 55% in size
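Human tau K18 P301L (15 uM unlabeled, 0.24 uM Alexa 594-labeled) in 100 mM sodium acetate pH 7 with 20 uM heparin, 6 hr at 37 C. ThT 30 uM added, 1 hr ambient; Alexa 594 FP and total fluorescence read at 555/632 nm.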
Tau ThT inhib – blocks human tau fibril formation measured by thioflavin T; P10636; recombinant tau K18 P301L (four-repeat tau fragment), heparin-induced fibrillization, ThT fluorescence; Potency, µM (top dose mostly 57.4 µM), for the others: at the top dose activity, negative = inhibition, usual class: inhibitors; 270,000 tested, 2.1% active; AID 1460; further: nearly all actives have a fitted effect of over 55% in size
Target sequence (P10636 561-689 P618L limits assumed): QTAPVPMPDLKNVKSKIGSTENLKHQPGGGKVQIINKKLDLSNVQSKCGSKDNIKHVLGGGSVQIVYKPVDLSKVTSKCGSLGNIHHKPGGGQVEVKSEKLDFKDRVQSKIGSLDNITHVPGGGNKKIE
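Aggregation was driven by heparin (20 uM final) acting on recombinant tau […] bearing P301L in 100 mM sodium acetate pH 7; fibrils were detected with Thioflavin T.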
Tau fibril FP – inhibitors of human tau fibril formation | P10636 | K18 P301L tau heparin fibrillization, Alexa594 FP, 6 h | Potency, µM (top dose mostly 57.7 µM), for inactives: at the highest dose activity, negative = inhibition, actives largely listed as inhibitors | 280,000 tested, 0.39% active | AID 1468; further: nearly all actives have a fitted effect of over 55% in size
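Human tau K18 […] P301L fragment, 15 uM unlabeled plus 0.24 uM Alexa 594-labeled tau (final), with compound and 20 uM heparin in 100 mM sodium acetate pH 7; 6 hr at 37 C, then Alexa 594 FP read.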
Numbers without * were called inactive; ? = inconclusive; / = no result given; ! = not confirmed by another sample; [ ] = another dose, or the depositor's remark. In the library only some 3.2% were active in any assay of this set; here they are far more common. Unless noted, the call rests on the fitted dose curve; in most records, active means well fitted curve in the direction sought with a large enough effect; inconclusive means small, poorly fitted or top-dose-only effect, or another doubt; inactive means no such curve, though single readings can be large; an effect the other way counts as inactive or inconclusive. Unless noted, on the % scale 0 is the no-effect control and ±100 the full control effect; potency means the concentration at half of the fitted maximal effect.

SMILES	TRb-SRC2 inh	GoLoco inh red	TexasRed fluor	Tau fluor cs	Tau ThT inhib	Tau fibril FP
COc1ccc(C(=O)/C=C/c2ccccc2)c(O)c1	-0.5%	1.2%	-2.1%	1.0%	?	14.1%
CC1(C)CC(=O)C=C(NC2=CC3OC(c4ccccc4)OCC3OC2=O)C1 (stereo unspecified)	-10.4%	-20.7%	0.0%	-6.5%	17.8µM*	?
CCc1cc(-c2oncc2-c2ccc(OC)cc2)c(O)cc1OC	-6.3%	/	-3.0%	/	/	/
Cc1ccc([N+](=O)[O-])cc1-c1[nH]c(-c2ccc(O)c(O)c2)nc1-c1ccccc1	7.2%	4.6%	-5.2%	12.6µM*[quencher]	?	16.1%
CC(C)(C)C1CCc2onc(C(=O)Nc3sc4c(c3C#N)CCCC4)c2C1 (stereo unspecified)	-11.5%	/	3.1%	-20.2%	31.6µM*	?
CCCCN(CCCC)S(=O)(=O)c1ccc(NC(=O)c2cccs2)cc1	8.0%	8.2%	1.0%	?	-4.0%	14.1µM*
O=C(Nc1ccc(Nc2ccccc2)cc1)C(Cl)(Cl)Cl	-10.6%	2.6%	-2.1%	7.94µM*[quencher]	?	6.6%
COc1ccccc1CNc1nc2nc(C)c(Cl)c(C)n2n1	-18.3%[53 µM]	/	0.0224µM*[quencher]	-7.1%	-3.7%	-6.9%
CCn1c2ccccc2c2cc(NC(=O)c3ccc(Br)o3)ccc21	-13.6%	157.1%	-6.0%	?	12.6µM*	?
C=CCC(C)(O)c1cccc(Br)c1 (stereo unspecified)	1.5%	-1.9%	0.2%	-3.2%	2.6%	-0.8%
C[C@]12CC[C@H]3c4ccc(O)cc4CC[C@@H]3[C@H]1C/C(=N/O)[C@H]2O	/	3.0%[14.2 µM]	/	/	/	/
CCCc1nc2c(=O)n(C)c(=O)nc-2n(C)n1	?	-3.5%	-4.7%	-6.7%	14.1µM*	?
Clc1ccc(-c2nnnn2-c2ccc(Cl)cc2)cc1	-0.6%	-0.1%	-4.9%	2.7%	5.9%	5.6%
Cc1n[nH]c(C)c1Sc1ccccc1N=Cc1cc(Cl)cc([N+](=O)[O-])c1O	0.5%	112.3%	12.0%	-15.6%	10µM*	1.2%
O=C(NCCCCN1CCOCC1)c1cc2ccccc2o1	6.5%	/	4.9%	/	/	/
CCC(=O)[C@]12O[C@@]3(C4C(=O)OCCC41)N(Cc1ccccc1)C(C)=C(C(=O)OC)C(c1ccccc1)N3C2=O (stereo partly specified)	-2.1%[11.2 µM]	/	-0.9%[11.2 µM]	-3.9%[11.6 µM]	-7.8%[11.5 µM]	1.4%[11.6 µM]
O=C(Nc1cccc(Cl)c1)Nc1cc(S(=O)(=O)N2CCOCC2)ccc1N1CCCC1	-0.5%	4.0%	-3.1%	14.1µM*[quencher]	-1.2%	-1.9%
Cc1ccc(OC(=O)c2ccc(N3CCOCC3)c([N+](=O)[O-])c2)cc1	-0.5%	3.9%	-1.9%	?	10µM*	-0.5%
CC(CNC(=O)c1cccnc1)NC(=O)c1cccnc1 (stereo unspecified)	-0.2%	/	-1.3%	/	/	/
CCC(CNc1cc(OC)cc2cccnc12)NC1CCCCC1 (stereo unspecified)	?	28.2µM*	4.6%	-24.5%	?	0.6%
C=C1C2CC[C@]3(CCC4[C@@]5(C)CCC[C@@]4(CN(CCO)C5)[C@@H]3C2)[C@@H]1O (stereo partly specified)	-1.1%	0.9%	-1.4%	-3.1%	-10.3%	-0.3%
COc1ccc(S(=O)(=O)NCCCC(=O)Nc2ccc(Sc3ccc(N)cc3)cc2)cc1	0.3%	/	2.0%	/	/	/
CCCCCCCCCC[N+](C)(C)Cc1ccccc1	4.1%[201 µM]	/	-0.6%[201 µM]	/	/	/
Cc1cc(=O)n2[nH]c(N)c(N=Nc3ccccc3)c2n1	-1.7%	2.1%	-4.7%	-0.4%	?	7.1%
COc1ccc(C2=CC(=O)C=CC2=O)cc1	-0.3%	3.55µM*	-2.1%	?	14.1µM*	35.5µM*
SMILES	TRb-SRC2 inh	GoLoco inh red	TexasRed fluor	Tau fluor cs	Tau ThT inhib	Tau fibril FP
CC(C)(C)OC(=O)NC(Cc1ccccc1)C(=O)NC1COC2CC(n3ccc(=O)[nH]c3=O)OC12 (stereo unspecified)	-1.6%	/	0.2%	/	/	/
CC(=O)c1cc(-c2ccccc2)[nH]c1N1CCOCC1	0.5%	-3.9%	2.7%	-27.7%	31.6µM*	?
O=C(O)C1Cc2c([nH]c3ccccc23)C(c2coc3ccccc3c2=O)N1 (stereo unspecified)	5.4%	2.6%	-0.2%	-9.2%	-14.6%	2.7%
O=C1CCCCCCC1Sc1ccccc1[N+](=O)[O-] (stereo unspecified)	-1.4%	-1.1%	-1.1%	-23.2%	31.6µM*	?
CC(=O)Nc1ccc(C2=NNC(=Nc3cccc(S(=O)(=O)N(C)C)c3)SC2)cc1	-4.0%	29.7%	-9.5%	14.1µM*[quencher]	7.94µM*	?
CCOC(=O)CCN1C(=O)[C@H]2[C@H]3[C@H](O)[C@H](O)C/C(=N/NC(=O)OCc4ccc(OC)cc4)[C@@H]3CC[C@@H]2C1=O	-2.9%[11.2 µM]	/	-1.0%[11.2 µM]	-7.5%[11.6 µM]	-7.3%[11.5 µM]	-8.0%[11.6 µM]
CC1CC1C(=O)OCC(=O)Nc1ccc(N=Nc2ccccc2)cc1 (stereo unspecified)	-2.2%	-2.9%	7.5%	?	7.94µM*	?
CC(C)CO/N=C1/C[C@@H](O)[C@@H](O)[C@@H]2[C@@H]3C(=O)N(C(C)(C)C)C(=O)[C@H]3CC[C@H]12	-2.4%[11.2 µM]	/	0.7%[11.2 µM]	-8.7%[11.6 µM]	-5.6%[11.5 µM]	-3.4%[11.6 µM]
N#CCCn1c(=O)cnc2cnc(Oc3cccc(Cl)c3)nc21	/	-0.1%	/	/	/	/
C=C(C(C)=O)C(O)c1cccc(Br)c1 (stereo unspecified)	6.4%	6.4%	0.1%	-5.4%	-12.0%	0.2%
COc1ccc(NC2=CC(c3ccc(OC)c(OC)c3)N(c3ccc(OC)cc3)C2=O)cc1 (stereo unspecified)	2.2%	14.6%	-2.4%	0.3%	-1.5%	7.6%
COc1cccc(C2C(C)CCC3C(=O)N(C)C(C(C)C)C(=O)N32)c1 (stereo unspecified)	-4.1%[11.2 µM]	/	-2.6%[11.2 µM]	-4.3%[11.6 µM]	-3.1%[11.5 µM]	1.1%[11.6 µM]
CC1(C)c2ccccc2N2CCC(=O)NC21/C=C/c1ccco1 (stereo unspecified)	?	14.9%	44.7µM*[fluorescent]	-10.7%	?	-3.6%
CCN1c2ccccc2-c2nc(SCC(=O)Nc3cccc(C(F)(F)F)c3)ncc2S1(=O)=O	-4.6%	/	-1.9%	?	13.0%	28.2µM*
Cc1ccc2c(c1)NC(=O)c1cccnc1N2	-0.4%	10.3%	-1.4%	-22.1%	?	9.4%
O=C(Nc1ccc(-c2csc(Nc3cccc(C(F)(F)F)c3)n2)cc1)c1ccccc1	-5.3%	5.9%	-3.0%	10µM*[quencher]	?	-0.4%
